An excerpt weighted towards active compounds, which were near 1.9% of everything screened.
Abeta rescue: qHTS for compounds that reverse cellular toxicity of Amyloid beta (A-beta) peptide in yeast: Primary Screen | Potency, µM (highest dose often 46.1 µM), hits mostly activators | yeast expressing A-beta42, growth rescue, OD600, 48 h; response scale: 0% DMSO, 100% iron-clioquinol control | actives 0.063% (n = 410,000); further: nearly all actives have a fitted effect of over 55% in size
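Yeast A-beta toxicity model in growth medium with pinned compounds, 48 h at 30 C; growth read as absorbance at 600 nm. Normalized to FeCl3/clioquinol equimolar mix (positive) and DMSO (negative).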
TDP43 rescue: qHTS of TDP-43 Inhibitors. TDP-43 expressing yeast growth rescue, BacTiter-Glo, 24 h. Potency, µM (highest dose often 46.1 µM), most hits filed as activators. actives 1.8% (n = 410,000). AID 652104, 2013; further: nearly all actives have a fitted effect of over 50% in size
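In this qHTS, compounds that restore growth of yeast expressing TDP-43 appear as activators. Cells (OD600=0.02, galactose medium, raffinose-pregrown) are incubated with compound 24 hr at 30 deg C and growth is quantified by BacTiter-Glo.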
aSyn yeast inh: qHTS of alpha-syn Inhibitors. Yeast expressing alpha-synuclein, growth rescue, BacTiter-Glo, 24 h. Potency, µM (titrated, usually from 46.1 µM), usual class: activators. actives 0.14% (n = 370,000); further: nearly all actives have a fitted effect of over 65% in size
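Rescue of yeast growth: cells expressing toxic alpha-synuclein, induced in galactose at OD600 0.02, incubated with compound 24 h at 30 C. ATP luminescence quantified growth; inhibitors of toxicity appear as activators.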
LDHA inh: qHTS assay for inhibitors of human lactate dehydrogenase | L-lactate dehydrogenase A chain (Homo sapiens), P00338 | purified LDHA, NADH/diaphorase-resazurin fluorescence; active compounds read low | activity change, % (values are at about 110 or 230 µM) | actives 0.15% (n = 480,000) | AID 1347041, 2019; in the data active means activity change below about -30%; inconclusive means mostly about -25% to -30%
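Human LDH5 (2 nM) was incubated with 0.06 mM NADH and 0.2 mM pyruvate for 5 min at room temperature in Tris pH 7.4. Remaining NADH was coupled through diaphorase/resazurin, and resorufin fluorescence was read at 0 and 20 min.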
FUS suppressor: qHTS for Suppressors of FUS Proteinopathy: Primary screen using FUS-linked yeast assay; Potency, µM (doses to about 76.6 µM), most hits filed as activators; S. cerevisiae FUS-expressing, growth rescue, OD600, 24 h; actives 0.24% (n = 390,000); AID 1347120, 2019; further: nearly all actives have a fitted effect of over 55% in size
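Quantitative HTS measuring growth restoration of FUS-toxic yeast. Galactose-induced cells (OD 0.005) were exposed 24hr at 30C to compounds at several concentrations, then absorbance at 600 nm was recorded.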
PTHR1 ag: qHTS for PTHR1 Agonists: Primary Screen. Parathyroid hormone/parathyroid hormone-related peptide receptor (Homo sapiens), Q03431. HEK293 GP2 PTHR1 cells, GloSensor cAMP luminescence, 1 h. Potency, µM (top dose mostly 115 µM), hits mostly activators. actives 0.075% (n = 410,000); further: nearly all actives have a fitted effect of over 55% in size
Target sequence (Q03431 whole entry, looked up): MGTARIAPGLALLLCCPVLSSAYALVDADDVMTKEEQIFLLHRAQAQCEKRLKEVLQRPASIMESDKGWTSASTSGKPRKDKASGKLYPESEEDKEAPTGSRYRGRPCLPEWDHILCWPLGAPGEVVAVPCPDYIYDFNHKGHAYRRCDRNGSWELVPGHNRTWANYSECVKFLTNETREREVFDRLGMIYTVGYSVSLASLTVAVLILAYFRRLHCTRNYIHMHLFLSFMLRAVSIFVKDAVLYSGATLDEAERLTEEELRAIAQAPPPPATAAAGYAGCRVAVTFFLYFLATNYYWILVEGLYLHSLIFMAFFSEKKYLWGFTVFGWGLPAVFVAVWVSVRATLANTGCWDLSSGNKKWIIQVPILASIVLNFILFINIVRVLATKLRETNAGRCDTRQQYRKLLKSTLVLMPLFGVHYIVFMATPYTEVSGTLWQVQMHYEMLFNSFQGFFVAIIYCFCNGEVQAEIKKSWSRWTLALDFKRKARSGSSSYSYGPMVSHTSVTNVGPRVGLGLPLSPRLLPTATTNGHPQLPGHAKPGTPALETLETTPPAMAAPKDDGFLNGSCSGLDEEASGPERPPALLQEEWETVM
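HEK-293-derived GP2 cells expressing PTHR1 and a GloSensor cAMP reporter, 3,000/well, plated overnight, given luciferin plus IBMX (each 0.5 mM as added) for 1 h at 37 °C, then compound for 1 h at 37 °C. Luminescence was read after 15 min at room temperature.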
Each line names hits and unclear results; the compound was inactive in the other large screens. Unless noted, the call rests on the fitted dose curve; in most records, active means well fitted curve in the direction sought with a large enough effect; inconclusive means small, poorly fitted or top-dose-only effect, or another doubt; inactive means no such curve, though single readings can be large; an effect the other way counts as inactive or inconclusive.

Cc1cccc(OCc2nc(C)c(C(=O)Nc3cc(C)ccc3C)s2)c1	LDHA inh -35 (no result: Abeta rescue, TDP43 rescue, aSyn yeast inh, FUS suppressor, PTHR1 ag)
COCc1cccc(-c2csc(C(C)(O)c3ccccc3)n2)c1 (stereo not given)	TDP43 rescue 35µM
CCOC(=O)c1cnc2ccc(OCC)cc2c1N1CCN(c2ccccc2)CC1	TDP43 rescue 18µM, FUS suppressor inconclusive
Cc1nn2c(COc3ccc(NC(=O)C(C)C)cc3)nnc2c2ccccc12	none
CCn1c(CNC(=O)c2ccc3c(c2)OCO3)nnc1SCC(=O)c1ccc(OC)cc1	LDHA inh -30.4 (no result: Abeta rescue, TDP43 rescue, aSyn yeast inh, FUS suppressor, PTHR1 ag)
CCC(C)S(=O)(=O)c1oc(-c2cccs2)nc1S(=O)(=O)c1ccccc1 (stereo not given)	TDP43 rescue 11µM (no result: aSyn yeast inh)
COc1cccc(C(C)(O)c2nc(-c3ccccc3)cs2)c1 (stereo not given)	Abeta rescue inconclusive, TDP43 rescue inconclusive
Cn1c(SCc2cccc(F)c2)nnc1-c1cnccn1	none
O=C(Cc1ccccc1)NC(=S)Nc1ccc(OC(F)F)cc1	Abeta rescue 11.2µM
CC(=O)c1cccc(NC(=O)C2Cc3c(-c4ccccc4Oc4ccccc4)ccnc3O2)c1 (stereo not given)	TDP43 rescue inconclusive, FUS suppressor inconclusive
O=C(Nc1nc2ccsc2c(=O)s1)c1ccco1	none
O=S(Cc1ccc(Br)cc1)Cc1nnc(SCc2ccc(Br)cc2)n1-c1ccccc1 (stereo not given)	Abeta rescue inconclusive, TDP43 rescue inconclusive, aSyn yeast inh inconclusive (no result: FUS suppressor)
Cc1csc(SCC(=O)Nc2nc(-c3ccccc3)cs2)n1	TDP43 rescue 14.1µM
CCn1c(SCC(=O)Nc2nc(-c3ccc(C)cc3)cs2)nnc1-c1ccccc1	none
Cc1cccc(-c2cc(N)n(-c3ccccc3)n2)c1	none
O=C(Cc1ccc2c(c1)CCC2)Nc1cc(C(F)(F)F)ccc1Cl	none (no result: Abeta rescue, TDP43 rescue, aSyn yeast inh, FUS suppressor, PTHR1 ag)
Cc1ccc(-c2nc3cccnc3s2)cc1NS(=O)(=O)c1cccs1	TDP43 rescue 11.2µM
CCc1ccc(S(=O)(=O)Nc2ccc(N3CCCS3(=O)=O)cc2)s1	none (no result: Abeta rescue, TDP43 rescue, aSyn yeast inh, FUS suppressor, PTHR1 ag)
CN(CC(=O)N1CCN(c2oc(-c3ccco3)nc2C#N)CC1)Cc1ccc(C(F)(F)F)cc1	none (no result: Abeta rescue, TDP43 rescue, aSyn yeast inh, FUS suppressor, PTHR1 ag)
CC(=O)c1ccc(NC(=S)N2CCC(Cc3ccccc3)CC2)cc1	Abeta rescue inconclusive, TDP43 rescue 25.1µM
Cc1cc(C(=O)CN(C)Cc2ccc3c(c2)OCO3)c(C)n1C(C)C	none (no result: Abeta rescue, TDP43 rescue, aSyn yeast inh, FUS suppressor, PTHR1 ag)
Cc1ccc2nc(-c3ccccc3Cl)cc(C(=O)Nc3cc(C)on3)c2c1	TDP43 rescue 17.8µM
Cc1ccc(S(=O)(=O)NCC(c2cccnc2)S(=O)(=O)c2ccccc2)cc1 (stereo not given)	none (no result: Abeta rescue, TDP43 rescue, aSyn yeast inh, FUS suppressor, PTHR1 ag)
CC(C)=CCC[C@](C)(O[C@@H]1O[C@H](CO[C@@H]2OC[C@H](O[C@@H]3OC[C@@H](O)[C@H](O)[C@H]3O)[C@H](O)[C@H]2O)[C@@H](O)[C@H](O)[C@H]1O)C1CC[C@]2(C)C1[C@H](O)CC1[C@@]3(C)CC[C@H](O)C(C)(C)C3[C@@H](O)C[C@]12C (stereo not given in full)	none
CCOc1ccc(S(=O)(=O)Nc2cccc(-c3ccc(OCC)nn3)c2)cc1	TDP43 rescue 35µM (no result: aSyn yeast inh)
COC(=O)NCCc1ccccc1OC	none (no result: Abeta rescue, TDP43 rescue, aSyn yeast inh, FUS suppressor, PTHR1 ag)
O=C(NCc1ccc2c(c1)OCO2)c1nn(-c2ccccc2)c(=O)c2ccccc12	TDP43 rescue inconclusive
Cc1ccc(C(=O)NC(C#N)=C(Cl)Cl)cc1	TDP43 rescue 11.2µM
CC(O)(c1ccccc1)c1nc(-c2ccccc2)cs1 (stereo not given)	Abeta rescue inconclusive, TDP43 rescue 14µM
Cc1ccc(-c2noc(C3CCCN(C(=O)c4ccccc4Br)C3)n2)cc1 (stereo not given)	TDP43 rescue 13µM
CCn1c(SCC(=O)Nc2nc(-c3ccc(C)cc3)cs2)nnc1-c1ccccc1O	TDP43 rescue 20µM
CSc1ccc(S(=O)(=O)Nc2ccc3c4c(cccc24)CC3)cc1	aSyn yeast inh 12.6µM

Screening results: PubChem, National Center for Advancing Translational Sciences (NCATS)
